For test [1], the system named is Vero E6 infected with SARS-CoV-2. Nature of the test: morphology score (similarity to uninfected cells); higher = more like uninfected cells. The settings on record: 24 h.
The test system is the same in test [2]. Nature of the test: SARS-CoV-2 infection rate relative to infected DMSO; higher = more infection, active = 60 or less. The settings on record: 24 h.

The values that follow come from the supplement of paper PMC13380429.

Structures can show the parent of a compound that is named as a salt.

Turning to `O=C1C(=C(O)/C=C/c2ccc(O)cc2)C(=O)[C@@](O)([C@@H]2O[C@H](CO)[C@@H](O)[C@H](O)[C@H]2O)C(=O)[C@H]1[C@@H]1O[C@H](CO)[C@@H](O)[C@H](O)[C@H]1O` (10 µM), in test [1], the morphology score stood at 0.0573. For the same compound, the SARS-CoV-2 infection rate in test [2] is 104% (inactive).

Compound `CCSC(=N)N` [EIT-hydrobromide] (10 µM) gave a morphology score in test [1] of -0.0504. The SARS-CoV-2 infection rate in test [2] was 102% (inactive).

In test [1], `CCOc1cncc(/C=C/CCNC)c1` (10 µM) gave a morphology score of -0.0406. In addition, the SARS-CoV-2 infection rate in test [2] was 108% (inactive).

Compound `CC(=O)N[C@@H](CCC(N)=O)C(=O)O` [aceglutamide] (10 µM) returned a morphology score in test [1] of -0.137. Besides, in test [2], the SARS-CoV-2 infection rate was 105% (inactive).

In test [1], `NS(=O)(=O)c1ccc(-n2nc(C(F)(F)F)cc2-c2ccc(Cl)cc2)cc1` (10 µM) registered a morphology score of 0.0527. Further, in test [2], the SARS-CoV-2 infection rate is 106% (inactive).

`O=C(c1ccccc1)c1ccc2n1CCC2C(=O)O` (centres undefined) [ketorolac] (10 µM) came in with a morphology score in test [1] of 0.000781. For the same compound, the SARS-CoV-2 infection rate in test [2] was 107% (inactive).

Compound `CC(C)(S)C(N)C(=O)O` (stereo in doubt) [penicillamine-(racemic)] (10 µM) registered a morphology score in test [1] of 0.0971. The SARS-CoV-2 infection rate in test [2] is 100% (inactive).

`O=C(NOCC(O)CO)c1cc(Br)c(F)c(F)c1Nc1ccc(I)cc1F` (centres undefined) (0.833333 µM): the morphology score in test [1] was -0.0489. In addition, the SARS-CoV-2 infection rate in test [2] is 112% (inactive).

Regarding `COc1ccc([C@@H]2CC(=O)c3c(O)cc(O[C@@H]4O[C@H](CO)[C@@H](O)[C@H](O)[C@H]4O[C@@H]4O[C@@H](C)[C@H](O)[C@@H](O)[C@H]4O)cc3O2)cc1O` [neohesperidin] (10 µM), in test [1], the morphology score amounted to 0.00505. Moreover, in test [2], the SARS-CoV-2 infection rate is 112% (inactive).

Take `CN1CCC(Nc2ncc3ncnc(Nc4ccc(F)c(Cl)c4)c3n2)CC1` (10 µM): the morphology score in test [1] was found to be 0.0447. In addition, in test [2], the SARS-CoV-2 infection rate is 114% (inactive).

`Clc1cccc(-n2nnnc2NCc2ccccc2Oc2ccccn2)c1Cl` (10 µM): the morphology score in test [1] was -0.0586. Moreover, the SARS-CoV-2 infection rate in test [2] was 110% (inactive).

The compound `C[N+](C)(C)CCOC(=O)CCC(=O)OCC[N+](C)(C)C` [succinylcholine-chloride] (10 µM) gave a morphology score in test [1] of -0.0136. In test [2], the SARS-CoV-2 infection rate was 110% (inactive).

Take `Cc1ccc(C(C)C)c(O)c1` [thymol] (10 µM): in test [1], the morphology score is -0.0243. The SARS-CoV-2 infection rate in test [2] was 112% (inactive).

In turn, `Cc1cc2c(N3CCCC3)nc(N3CCCC3)nc2n1C` (10 µM) yielded a morphology score in test [1] of 0.452. For the same compound, in test [2], the SARS-CoV-2 infection rate was 75% (inactive).

Regarding `O=C(O)CCCCCCNC1c2ccccc2CCc2ccccc21` [amineptine] (10 µM), in test [1], the morphology score is 0.118. In addition, the SARS-CoV-2 infection rate in test [2] was 105% (inactive).

As to `Nc1ncnc2c1ncn2[C@@H]1O[C@H](CO)C[C@H]1O` [cordycepin] (10 µM), the morphology score in test [1] is -0.1. For the same compound, the SARS-CoV-2 infection rate in test [2] is 112% (inactive).

In turn, `O=C(C=Cc1ccccc1)NC(NC(=S)Nc1ccc(Cl)cc1)C(Cl)(Cl)Cl` (centres undefined) (10 µM) came in with a morphology score in test [1] of -0.143. The SARS-CoV-2 infection rate in test [2] is 106% (inactive).

Take `c1ccc2nc(C3=NCCN3)cnc2c1` (10 µM): in test [1], the morphology score amounted to 0.177. Further, the SARS-CoV-2 infection rate in test [2] is 93% (inactive).

`CCCn1cnc2c1c(=O)n(CCCCC(C)=O)c(=O)n2C` [propentofylline] (10 µM) returned a morphology score in test [1] of 0.065. The SARS-CoV-2 infection rate in test [2] was 102% (inactive).

Take `COC(=O)N/N=C/c1c[n+]([O-])c2ccccc2[n+]1[O-]` [carbadox] (10 µM): the morphology score in test [1] was found to be 0.227. Also, the SARS-CoV-2 infection rate in test [2] was 85% (inactive).

`CCCC(C)C1(CC)C(=O)NC(=S)NC1=O` (centres undefined) [thiopental] (10 µM) returned a morphology score in test [1] of 0.132. Besides, the SARS-CoV-2 infection rate in test [2] is 110% (inactive).

Consider `C[C@@H]1C[C@H]2[C@@H]3CCC4=CC(=O)C=C[C@]4(C)[C@@]3(F)[C@@H](O)C[C@]2(C)[C@H]1C(=O)CO` [desoximetasone] (10 µM), for which, in test [1], the morphology score was determined as 0.067. In addition, in test [2], the SARS-CoV-2 infection rate is 91% (inactive).

In turn, `Oc1cc(O)c2cc(O)c(-c3cc(O)c(O)c(O)c3)[o+]c2c1` [delphinidin] (10 µM) displayed a morphology score in test [1] of 0.115. Also, in test [2], the SARS-CoV-2 infection rate is 98.5% (inactive).

`c1ccc(C(NCc2cccnc2)(c2ccccc2)c2ccccc2)cc1` (10 µM): the morphology score in test [1] is -0.069. Further, the SARS-CoV-2 infection rate in test [2] was 104% (inactive).

Take `C[C@@H]1O[C@@H](O[C@H]2[C@H](Oc3cc(O)c(C(=O)CCc4ccc(O)cc4)c(O)c3)O[C@H](CO)[C@@H](O)[C@@H]2O)[C@H](O)[C@H](O)[C@H]1O` [naringin-dihydrochalcone] (10 µM): the morphology score in test [1] amounted to 0.0437. Also, the SARS-CoV-2 infection rate in test [2] is 107% (inactive).

Turning to `COc1ccc(C(=O)N2CCCc3cc(C4=NNC(=O)SC4C)ccc32)cc1OC` (centres undefined) (0.833333 µM), the morphology score in test [1] is -0.177. Besides, in test [2], the SARS-CoV-2 infection rate is 109% (inactive).

In test [1], `O=C(O)[C@@H]1C[C@@H](O)CN1` [L-hydroxyproline] (10 µM) had a morphology score of 0.203. Moreover, the SARS-CoV-2 infection rate in test [2] was 101% (inactive).

As for `Cc1cc(Nc2nc(N[C@@H](C)c3ccc(F)cc3)c(C#N)cc2F)n[nH]1` (10 µM), the morphology score in test [1] was -0.0459. Moreover, the SARS-CoV-2 infection rate in test [2] was 110% (inactive).

Take `N[C@@H](CCC(=O)N[C@@H](CS)C(=O)NCC(=O)O)C(=O)O` [glutathione] (10 µM): the morphology score in test [1] was -0.0349. Besides, the SARS-CoV-2 infection rate in test [2] was 108% (inactive).

In turn, `Cc1ccc(NCCCc2ccccc2)c(N)c1` [NFKB-activation-inhibitor-II] (10 µM) came in with a morphology score in test [1] of 0.238. The SARS-CoV-2 infection rate in test [2] is 102% (inactive).

`CCc1nn(CCO)c(CC)c1Oc1cc(C#N)cc(C#N)c1` [lersivirine] (10 µM): the morphology score in test [1] stood at 0.162. The SARS-CoV-2 infection rate in test [2] was 97% (inactive).

As for `COc1ccc(-c2nc(N3CCOCC3)c3sc(CN(C)c4ncc(C(=O)NO)cn4)cc3n2)cn1` (10 µM), the morphology score in test [1] is -0.449. Besides, the SARS-CoV-2 infection rate in test [2] was 116% (inactive).
